# Screening results as filed in PubChem.
# Shown are actives, neighbours in structure and some others; about 13% of the full set was active somewhere.
# Marburg entry inh: Marburg virus entry inhibition; Marburg virus pseudotyped entry inhibition, cell reporter; Potency, µM (top dose mostly 37.8 µM), for the others: at the top dose activity change, negative = inhibition, usual class: inhibitors; 300,000 tested, 1.8% active; AID 540276; calls by dose curve; tested in HEK293 cells; also: potency is read from the fitted curve at half-maximal effect; % is scaled to controls: 0 for no effect and ±100 for the full control effect
# Cycloheximide cs: counter-screen for Shiga toxin inhibitors: cycloheximide protein synthesis inhibition; cell reporter, cycloheximide protein synthesis inhibition counterscreen; max response, %; 300,000 tested, 12% active; AID 2314; in the data active = max response mostly above about 13%, no sharp cut-off; inactive = mostly below about 14%; also: read at 38.3 µM for the half of the compounds with a filed dose; 0% is about no effect
# Lassa entry inh: inhibitors of Lassa virus binding or cell entry; Lassa virus pseudotype entry inhibition, cell reporter; Potency, µM (top dose mostly 37.9 µM), without a hit: top-dose activity change, negative = inhibition, hits mostly inhibitors; AID 540256; 300,000 tested, 1.2% active; calls by dose curve; tested in HEK293 cells; also: potency is read from the fitted curve at half-maximal effect; % is scaled to controls: 0 for no effect and ±100 for the full control effect; nearly all actives have a fitted effect of over 50% in size
# FMDV inh: foot and mouth disease virus antiviral activity; 410,000 tested, 1.2% active; FMDV antiviral cell-based qHTS; AID 1159524; Potency, µM (titrated, usually from 57.9 µM), inactives show at the highest dose activity change, negative = inhibition, hits mostly inhibitors; calls by dose curve; tested in HEK293T cells; also: read-out not given here; potency is read from the fitted curve at half-maximal effect; % is scaled to controls: 0 for no effect and ±100 for the full control effect; nearly all actives have a fitted effect of over 45% in size
# HCV inh: blocks hepatitis C virus | Huh7.5.1 HCVcc-Cre infection, luciferase reporter, 44 h | Potency, µM (top dose mostly 41.8 µM), inactives show top-dose activity change, negative = inhibition, hits mostly inhibitors | 340,000 tested, 3.4% active; active = well fitted inhibition curve with a large enough effect; inconclusive = small, poorly fitted or top-dose-only effect, or another doubt; inactive = no such curve, though single readings can be large or run the other way; also: potency is read from the fitted curve at half-maximal effect; % is scaled to controls: 0 for no effect and ±100 for the full control effect
#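 Cells (1,000/well) were plated 4 h before compound, then infected with HCVcc-Cre virus (~0.5 moi). After 44 h further culture, infection was read as luciferase luminescence following a 15 min substrate incubation at room temperature.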
# Shiga inhibitor: blocks Shiga toxin action in Vero cells; 290,000 tested, 9.2% active; Vero cells, Shiga toxin protein synthesis inhibition reporter; inhibition, % at 38.7 µM; in the data active = inhibition mostly above about 28%, no sharp cut-off; inactive = mostly below about 43%; also: 0% is about no effect
# Active calls of the source: *; ? = inconclusive; · = not tested or not shown; ! = repeats disagree; [ ] = another dose, or the depositor's remark.
SMILES,Marburg entry inh,Cycloheximide cs,Lassa entry inh,FMDV inh,HCV inh,Shiga inhibitor
COc1ccc(NC2c3ccccc3C(=O)N2c2ccccn2)cc1 (stereo unspecified),·,20*,·,-27%,-1%,45*
Cc1cc(=O)n2nc(N3CCCC3C(=O)Nc3ccc(C(C)C)cc3)sc2n1 (stereo unspecified),·,-1,·,0%,3%,-2
Cc1ccccc1CC(=O)N1CCN(S(=O)(=O)c2ccc(Cl)s2)CC1,?,·,-3%,0%,-3%,·
O=C(COC(=O)Cc1ccc(-c2ccccc2)cc1)NCc1ccc(F)cc1,8%,15*,?,19%,0%,11
COC(=O)C(Cc1ccc(OC(=O)c2ccc(C(F)(F)F)cc2)cc1)N1Cc2ccccc2C1=O (stereo unspecified),?,43*,10%,23%,6%,69*
CC(C)(C)c1ccc(S(=O)(=O)NC(=O)C2(C)CCN2C(=O)C2CCCCC2)cc1 (stereo unspecified),·,·,·,-10%,·,·
Cc1ccccc1-n1c(O)cc(=O)[nH]c1=S,4%[46.1 µM],1,-9%,12%,21%,20
Cc1cccc(NC(=O)c2cc(-c3cc(C)cc(C)c3O)n[nH]2)c1,·,13*,·,-10%,11µM*,40*
Cc1c(NC(=O)C(C)OC(=O)/C=C/c2ccco2)c(=O)n(-c2ccccc2)n1C (stereo unspecified),3%,-2,9%,2%,7%,17
CCN1CCN(c2ccc(NC(=O)c3ccccc3F)cc2Cl)CC1,?,19*,-10%,48%,?,115*
Cc1nnc(SCC(=O)c2c[nH]c3ccccc23)n1C1CC1,·,·,·,14%,20%,·
COc1ccccc1Nc1ncnc2ccccc12,-5%,17*,?,10%,-20%,35
COc1ccc2c(c1)NC(c1ccc(F)cc1)=NC(c1ccc(F)cc1)=N2,4%[46.1 µM],·,3%[46.1 µM],-3%,·,·
Cc1ccc(S(=O)(=O)NCc2ccccc2)cc1C(=O)N1CC(C)CC(C)C1 (stereo unspecified),-32%,·,6%,12%,0%,·
COc1ccccc1-c1cc(C(F)(F)F)nc(N2CCOCC2)n1,?,-6,-2%,?,-28%,-11
Cc1ccc2nc(NC(=O)c3ccc(NS(=O)(=O)c4cccs4)cc3)sc2c1,?,29*,6%,27%,-9%,15
O=c1cc(O)nc(SC23CC4CC(CC(C4)C2)C3)[nH]1,10%,-3,-19%,5%,20%,-1
O=c1cc(-c2ccccc2Cl)oc2ccc([N+](=O)[O-])c(O)c12,18%,-1,4%,-9%,19%,12
CC(=O)c1cccc(S(=O)(=O)N2CCN(c3nc4cc(C)cc(C)c4cc3C#N)CC2)c1,?,-7,-12%,-22%,13µM*,-13
COc1ccc(NC2=C(Cl)C(=O)N(CCc3ccccc3)C2=O)c(OC)c1,-6%,73*,12%,-11%,-10%,59*
Cc1nn(-c2ccccc2)c(Cl)c1C(=O)NCC(C)c1ccccc1 (stereo unspecified),?,43*,?,9%,-11%,74*
COCCNC(=S)N/N=C/c1ccc2c(c1)OCCO2,·,1,·,1%,7%,0
Nc1nc(Nc2cccc(Cl)c2)nc(NCCO)c1[N+](=O)[O-],?,7,?,-6%,-34%,12
Cc1cnc(C(=O)OCC(=O)NCCc2ccccc2)cn1,?,-2,3%,-10%,18%,-9
CCCCOc1ccc(C(=O)Nc2ccc(N3CCN(C(C)=O)CC3)cc2)cc1,?,-5,0%,-7%,-18%,-22
SMILES,Marburg entry inh,Cycloheximide cs,Lassa entry inh,FMDV inh,HCV inh,Shiga inhibitor
O=c1cc(-c2ccccc2)oc2cccc(O)c12,·,·,·,39%,6%,·
c1ccc(OCc2nc(-c3ccccc3)no2)cc1,15%,58*,?,61%,7%,100*
c1ccc(-n2nnnc2SCc2cn3cccnc3n2)cc1,21%,3,1%,8%,11%,-4
O=c1c(CCc2ccccc2)nc2cnc(N3CCOCC3)nc2n1C[C@H]1CCCO1,·,·,·,-1%,·,·
CC(=O)c1cccc(NC(=O)c2cc3ccccn3n2)c1,·,30*,·,40%,-8%,34
COc1c(C)cc(C(=O)C2CCCN(Cc3cnc(N4CCOCC4)s3)C2)cc1C (stereo unspecified),·,-1,·,-19%,11µM*,-6
Cc1ccc2c(Cl)c(C)c(N3CCOCC3)nc2n1,30%[46.1 µM],·,11%[46.1 µM],-10%,0%,·
CC(C)(C)SCCNC(=O)CN(c1ccc(F)cc1)S(C)(=O)=O,-4%,5,9%,5%,17%,19
COc1cc(-c2nnn(CC(=O)NC3CCS(=O)(=O)C3)n2)ccc1OCc1ccccc1 (stereo unspecified),-1%,17*,4%,49%,-19%,44*
CC(C)Oc1ccc(CNC(=O)c2ccccc2NC(=O)c2nsc3ccccc23)cc1,·,·,-4%[46.1 µM],0%,·,·
Cc1cc(C(=O)CSc2nc(N)cc(N)n2)c(C)n1CCc1ccc(F)cc1,?,-1,?,25µM*,?,-3
CC1CCCC(NC(=O)COC(=O)c2ccc(N(C)C)cc2)C1C (stereo unspecified),-1%,-1,?,-3%,2.8µM*,-17
Cc1cccc(C(=O)Nc2cc(NC(=O)c3cccs3)ccc2C)c1,-29%,6,-4%,1%,?,14
CC(CCc1ccco1)NC(=O)c1cc2c(-c3ccccc3F)nn(C)c2s1 (stereo unspecified),·,-2,·,?,18µM*,9
CCOCCCNC(=S)N1CCN(c2nc(-c3ccc(F)cc3)cs2)CC1,·,1,·,?,11µM*,·
CC(CN1CCCCC1)OC(=O)c1ccc2c(c1)OCO2 (stereo unspecified),11%,25*,7%,7%,12%,24
O=C(Nc1ccc2c(c1)OCO2)N1CCN(c2ncccn2)CC1,?,35*,?,47%,1%,83*
N#C/C(=C/C=C/c1ccccc1)C(=O)Nc1ccccc1,2.9µM*,6,?,30%,-9%,23
COc1cc(C2SCC(=O)N2c2nnc(C34CC5CC(CC(C5)C3)C4)s2)cc(OC)c1OC (stereo unspecified),-6%,-1,-22%,·,12%,-11
c1ccc(-n2ncc3c(NCCCN4CCOCC4)ncnc32)cc1,?,34*,?,46%,-16%,148*
COc1ccc(-n2ncc3c(N4CCN(c5cc(C)ccc5C)CC4)ncnc32)cc1,2%,-3,·,?,11%,-10
CCC(=O)NCCc1nc2cc(NC(=O)c3cccs3)ccc2n1C,?,17*,·,1%,23%,48*
O=C(NCCO)c1ccc2c3n(nc2c1)-c1ccc(Cl)cc1CO3,·,54*,·,37%,-3%,79*
CCOc1ccc(-n2nnnc2SCC(=O)c2ccccc2)cc1,-8%,1,?,13%,-24%,-14
Brc1ccc(-c2nc(N/N=C/c3cccnc3)c3ccccc3n2)cc1,?,32*,-12%,?,-12%,103*
N#Cc1ccsc1NC(=O)c1cccc([N+](=O)[O-])c1,-8%[46.1 µM],23*,0%,-21%,10µM*,52*
